Source: PubChem BioAssay (National Center for Advancing Translational Sciences (NCATS))
L3MBTL1 block – qHTS Assay for the Inhibitors of L3MBTL1; AID 485360, 2010; AlphaScreen L3MBTL1–H3K9me1 peptide binding; Lethal(3)malignant brain tumor-like protein 1 (Homo sapiens), Q9Y468; Potency, µM (series often up to 57.1 µM), inactives show at the highest dose activity, negative = inhibition, usual class: inhibitors; 0.66% of 230,000 active; further: nearly all actives have a fitted effect of over 60% in size
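First, the protein-peptide complex forms for 30 min at room temperature (L3MBTL1 50 nM, biotinylated H3K9me1 peptide 75 nM). Next, compounds are pin-transferred and incubated 30 min. Finally, AlphaScreen beads are added and read after 30 min.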
BLM inh – qHTS Assay for Inhibitors of Bloom's syndrome helicase (BLM) | AID 2528, 2010 | Potency, µM (series often up to 56.1 µM), for the others: at the top dose activity change, negative = inhibition, hits mostly inhibitors | 0.2% of 350,000 active | recombinant BLM DNA unwinding, fluorescence dequenching | RecQ-like DNA helicase BLM (Homo sapiens), P54132;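 further: plate controls were vehicle for no effect and no enzyme for full effect; nearly all actives have a fitted effect of over 35% in size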
RECQ1 inh – qHTS Assay for Inhibitors of RecQ-Like Dna Helicase 1 (RECQ1); 0.54% of 240,000 active; Potency, µM (series often up to 57.3 µM), for inactives: at the highest dose activity, negative = inhibition, most hits filed as inhibitors; ATP-dependent DNA helicase Q1 (Homo sapiens), P46063; AID 2549, 2010; RECQ1 DNA unwinding, red fluorescence kinetic read;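 further: plate controls were vehicle for no effect and no enzyme for full effect; nearly all actives have a fitted effect of over 30% in size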
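50 nM RECQ1T1 preincubated 15 min with compound in Tris pH 8.0 buffer with MgCl2, DTT, Tween-20 and 2.5 ug/ml poly(dI-dC); started with 200 nM TAMRA/BHQ-2 forked duplex and 2 mM ATP. Unwinding read as fluorescence (525/598 nm), two reads 2 h apart.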
APE1 inh-1 – qHTS Assay for Inhibitors of the Human Apurinic/apyrimidinic Endonuclease 1 (APE1); DNA repair nuclease/redox regulator APEX1 (Homo sapiens), P27695; recombinant APE1, TAMRA/BHQ-2 abasic DNA cleavage fluorescence; Potency, µM (series often up to 65.8 µM), for inactives: at the highest dose activity change, negative = inhibition, actives largely listed as inhibitors; 0.35% of 350,000 active; AID 2517, 2012;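 further: plate controls were vehicle for no effect and reference inhibitor for full effect; nearly all actives have a fitted effect of over 55% in size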
Target sequence (P27695 whole entry, looked up): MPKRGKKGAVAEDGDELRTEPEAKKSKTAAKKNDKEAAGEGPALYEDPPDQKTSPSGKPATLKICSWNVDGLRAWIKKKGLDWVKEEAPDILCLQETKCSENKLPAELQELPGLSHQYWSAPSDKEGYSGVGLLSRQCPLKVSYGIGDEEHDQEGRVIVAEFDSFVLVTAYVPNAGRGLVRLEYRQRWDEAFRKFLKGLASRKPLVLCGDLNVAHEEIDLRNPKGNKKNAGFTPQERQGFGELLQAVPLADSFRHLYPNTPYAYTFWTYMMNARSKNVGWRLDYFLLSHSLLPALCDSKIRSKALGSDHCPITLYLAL
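APE1 at 0.75 nM final was preincubated with compound 15 min at room temperature, then 50 nM double-stranded THF abasic-site substrate (5'-TAMRA/3'-BHQ-2) was added. Fluorescence (ex 525/em 598 nm) was read kinetically; third-minus-first read gave activity.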
TDP1 block – qHTS Assay for Inhibitors of Tyrosyl-DNA Phosphodiesterase (TDP1); Tyrosyl-DNA phosphodiesterase 1 (Homo sapiens), Q9NUW8; Potency, µM (highest dose often 130 µM), inactives show top-dose activity change, negative = inhibition, most hits filed as inhibitors; 0.28% of 350,000 active; AID 485290, 2010; recombinant TDP1, AlphaScreen DNA substrate cleavage; further: nearly all actives have a fitted effect of over 40% in size
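Recombinant human Tdp1 (E. coli-expressed, 1 nM final) preincubated with compounds 15 min at room temperature, then 5'-biotin/3'-phosphotyrosine-FITC DNA substrate (15 nM final) added for 5 min. AlphaScreen beads (10 ug/ml final) added 10 min; cleavage lowers signal.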
JMJD2E inh – qHTS Assay for Inhibitors of Human Jumonji Domain Containing 2E (JMJD2E); Lysine-specific demethylase 4E (Homo sapiens), B2RXH2; JMJD2E catalytic domain, FDH-coupled NADH fluorescence (FDH is formaldehyde dehydrogenase); Potency, µM (highest dose often 57.1 µM), for inactives: top-dose activity change, negative = inhibition, actives largely listed as inhibitors; 1.6% of 230,000 active; AID 2147, 2009; active means well fitted inhibition curve with a large enough effect, not every such curve was filed as active; inconclusive means small, poorly fitted or top-dose-only effect, or another doubt; inactive means no such curve, though single readings can be large or run the other way;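 further: 0% = wells with enzyme and -100% = buffer wells without enzyme; nearly all actives have a fitted effect of over 50% in size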
Target sequence (B2RXH2 1-337 limits assumed): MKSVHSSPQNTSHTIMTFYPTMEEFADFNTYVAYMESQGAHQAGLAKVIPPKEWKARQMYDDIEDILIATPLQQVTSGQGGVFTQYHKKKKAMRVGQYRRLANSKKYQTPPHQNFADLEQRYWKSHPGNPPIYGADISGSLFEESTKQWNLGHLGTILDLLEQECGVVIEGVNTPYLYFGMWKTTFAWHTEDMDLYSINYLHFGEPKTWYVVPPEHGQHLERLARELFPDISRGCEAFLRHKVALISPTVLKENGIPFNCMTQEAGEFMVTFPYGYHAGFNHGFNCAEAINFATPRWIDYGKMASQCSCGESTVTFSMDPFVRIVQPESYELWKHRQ
DNA dye displace – Counterscreen for APE1 Inhibitors: Fluorescent Dye Displacement Assay; DNA fluorescent dye displacement counterscreen, fluorescence; shares compounds with APE1 inh-1; Potency, µM (doses to about 28.5 µM), without a hit: top-dose activity change, negative = inhibition, actives largely listed as inhibitors; 7% of 480 active;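 further: loss of thiazole orange fluorescence as the dye is displaced from duplex DNA; 0% = ThO with dsDNA and no compound and -100% = ThO without dsDNA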
Endo IV inh – Counterscreen for APE1 Inhibitors: qHTS Assay for Inhibitors of Endonuclease IV; E. coli Endo IV, fluorogenic AP-site DNA cleavage; Potency, µM (series often up to 27.1 µM), for inactives: at the highest dose activity change, negative = inhibition, actives largely listed as inhibitors; 4% of 560 active; shares compounds with APE1 inh-1;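 further: plate controls were uninhibited enzyme wells for no effect and no enzyme buffer wells for full effect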
APE1 inh-2 – Confirmation qHTS Assay for Inhibitors of the Human Apurinic/apyrimidinic Endonuclease 1 (APE1); shares compounds with APE1 inh-1; 44% of 750 active; purified APE1, fluorogenic abasic-site DNA cleavage; Potency, µM (titrated, usually from 57.1 µM), without a hit: at the highest dose activity change, negative = inhibition, actives largely listed as inhibitors; further: nearly all actives have a fitted effect of over 30% in size
APE1 FP – qHTS FP-Based Assay for Inhibitors of the Human Apurinic/apyrimidinic Endonuclease 1 (APE1) | shares compounds with APE1 inh-1 | APE1 binding to TAMRA-labelled double-stranded DNA, fluorescence polarization displacement | Potency, µM (doses to about 28.5 µM), without a hit: top-dose activity, negative = inhibition, most hits filed as inhibitors | 7% of 480 active
The depositor's hits bear a star; i = inactive; u = inconclusive; x = no result given; ! = repeats disagree; [ ] = another dose, or the depositor's remark. This is one part of a sample in which hits are shown more often than they occur. Unless noted, the call rests on the fitted dose curve; in most records, active means well fitted curve in the direction sought with a large enough effect; inconclusive means small, poorly fitted or top-dose-only effect, or another doubt; inactive means no such curve, though single readings can be large; an effect the other way counts as inactive or inconclusive. Unless noted, on the % scale 0 is the no-effect control and ±100 the full control effect; potency means the concentration at half of the fitted maximal effect.

SMILES | L3MBTL1 block | BLM inh | RECQ1 inh | APE1 inh-1 | TDP1 block | JMJD2E inh | DNA dye displace | Endo IV inh | APE1 inh-2 | APE1 FP
CN(C)C(=O)c1ccc(-c2ccc3ncnc(NCc4cccs4)c3c2)cc1 | x | -5% | -7% | 10µM* | x | x | u | -77%[57.1 µM] | 7.9µM* | 22%[57.1 µM]
Cc1ccc(C)c(N2CCN(C(=O)C3CCN(c4nc(-c5ccc(C(C)C)cc5)no4)CC3)CC2)c1 | x | -11% | x | x | 0% | x | x | x | x | x
COC(=O)CCC(=O)OC1(C)C(=O)C2=CN(CCCCO)C(c3ccc(OC)cc3)=CC2=C(Br)C1=O (centres undefined) | -18% | -17% | -7%[11.5 µM] | 8% | 6%[21 µM] | -9%[11.4 µM] | x | x | x | x
O=C1c2ccccc2C(=O)c2c([N+](=O)[O-])ccc(O)c21 | -21% | -9% | 4% | 28µM* | x | -20% | u | -4% | 14µM* | -19%
O=c1oc2c3c4c(cc2s1)CCCN4CCC3 | x | u | 28µM* | 28µM* | 14µM* | u | 0% | 46% | 16µM* | -1%
COc1ccccc1C1CN(c2ccccc2)N=C1c1cccs1 (centres undefined) | x | -7% | -9% | 1% | 7.9µM* | u | x | x | u | x
O=C1c2cccc3c(Cl)ccc(c23)C(=O)N1O | -3% | -1% | -5% | u | 22µM* | 2% | -5% | -2% | -18%[24.4 µM] | -102%
Cc1ccc(S(=O)(=O)N2CCCCC2)cc1C(=O)NC1CCCCC1 | x | -4% | x | 90% | x | x | x | x | x | x
O=C1CCC([N+](=O)[O-])C(c2cccc([N+](=O)[O-])c2)N1 (centres undefined) | x | 0% | -4% | 0.11µM* | u | 4% | -7% | -1% | -5%[24.4 µM] | -2%
C/C=C(\C)C(=O)C[Si](C)(C)c1ccccc1 | x | 3% | i | 9% | 7% | 7% | x | x | x | x
COC(=O)c1cnn(-c2ccc(C(=O)Nc3cc(OC)c(OC)c(OC)c3)cc2)c1N | x | 1% | x | x | 1% | x | x | x | x | x
CCOC(=O)c1ccc(NC(=O)CCn2c(=O)c3cccn3c3ccccc32)cc1 | x | -2% | x | x | 3% | x | x | x | x | x
C=CCn1c(COc2cccc(C)c2)nnc1SCC(=O)NC(=O)NCc1ccco1 | u | -29% | -20% | u | x | -2% | -7% | 0% | u | -23%
COc1ccc(CCNC(=O)c2ccc3nc(-c4ccco4)c(-c4ccco4)nc3c2)cc1OC | u | 14µM* | 16µM* | 8.9µM*! | 10µM* | 13µM* | x | x | 16µM* | x
CSCC[C@H](N)C(=O)N[C@@H](CCCN=C(N)N)C(=O)N[C@@H](Cc1ccccc1)C(=O)N[C@@H](Cc1ccccc1)C(=O)N[C@H](C(=O)O)C(C)C | x | 0% | -9% | -1% | 6% | x | x | x | x | x
O=C(O)Cc1ccc(C(=O)c2ccccc2)s1 | x | -7% | -9% | 3% | 3% | -10% | x | x | x | x
COc1ccc(NC2=C(NC(C)=O)C(=O)c3ccccc3C2=O)cc1 | x | -11% | x | 38% | x | x | x | x | x | x
C=CCN1CCc2cc(O)c(O)cc2C(c2ccccc2)C1 (centres undefined) | -14% | x | -8% | 17% | -4% | u | x | x | x | x
CCn1c(SCC(=O)N2c3ccccc3Sc3ccccc32)nnc1-c1ccco1 | 15%[11.4 µM] | 0% | -4% | -2% | 9% | -2% | x | x | x | x
O=C(O)C1C2C=CC(C2)C1C(=O)NCc1cccs1 (centres undefined) | -1% | -3% | i | u | 45µM* | 1% | x | x | u | x
Cc1cccc(Nc2nc(N)c([N+](=O)[O-])c(NCc3ccco3)n2)c1 | -6% | -25% | -16% | -5% | 8% | 0% | x | x | x | x
S=c1[nH]nc(-c2cc(-c3ccccc3)n[nH]2)n1/N=C/c1ccc(Cl)c(Cl)c1 | -18% | -13% | -3% | 4% | 79µM* | -18% | x | x | 40µM* | x
CC(C)[C@H](NS(=O)(=O)c1ccc2c(c1)OCCO2)C(=O)OCC(=O)Nc1ccccc1Cl | 5% | -2% | -3% | -4% | 2% | -1% | x | x | x | x
CS(=O)(=O)/C=C/c1nc(Nc2cc(F)cc(F)c2)c2ncn(CC(F)F)c2n1 | x | x | x | x | 1% | x | x | x | x | x
O=C(O)C1(C(=O)O)CCC1 | 9% | x | x | 5% | x | x | x | x | x | x
O=C1c2ccccc2C(=O)c2c1ccc(O)c2O | x | -18% | u | u | 8% | 14µM* | u | 91%[57.1 µM] | u | -5%[57.1 µM]
C[C@]12C=CC(=O)C=C1[C@@H](F)C[C@@H]1[C@@H]2[C@@H](O)C[C@@]2(C)[C@H]1CC[C@]2(O)C(=O)CO | x | x | x | 2% | x | x | x | x | x | x
CCOC(=O)CC(=O)CSc1nc(CC)c(C)cc1C#N | -8% | 1% | 8% | 7% | 71µM* | i | x | x | -28% | x
CC1(C)CC(NC(=O)c2ccccc2)CC(C)(C)N1 | 3% | 3% | x | 4% | x | x | x | x | x | x
